High-throughput results from PubChem BioAssay.
DT40 TDP1 no CPT: qHTS for Inhibitors of human tyrosyl-DNA phosphodiesterase 1 (TDP1): qHTS in cells in absence of CPT. DT40 Tdp1-/- hTDP1 cells, no CPT, ATP luminescence, 48 h. Potency, µM (highest dose often 46.2 µM), without a hit: at the highest dose activity change, negative = growth inhibition, hits mostly inhibitors. 420,000 tested, 15% active; note: potency is the fitted concentration of half-maximal effect; % is set by controls: 0 for no effect and ±100 for the full control effect; nearly all actives have a fitted effect of over 55% in size
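Chicken DT40 Tdp1-/- cells stably complemented with human TDP1 were seeded at 400 cells/well with DMSO in place of 20 nM camptothecin. After compound pinning, cells grew at least 48 hr at 37 °C; viability read by CellTiter-Glo luminescence.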
IL1B secr inh: qHTS for Inhibitors of Inflammasome Signaling: IL-1-beta AlphaLISA Primary Screen. THP-1 LPS/ATP IL-1B secretion, AlphaLISA, 16 h; hits give low values. activity change, % at 57.5 µM. 360,000 tested, 4.7% active; in the data active = activity change below about -50%; inconclusive = mostly about -30% to -49%; note: % is set by controls: 0 for no effect and ±100 for the full control effect
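Secreted IL-1B measured by AlphaLISA bead assay after 16 h compound exposure of THP-1 cells; compounds (final up to 57.5 uM) added 1 h before LPS (250 ng/mL) and ATP (1.25 mM) stimulation; lower signal means less secretion.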
TDP1 cell CPT: qHTS for Inhibitors of human tyrosyl-DNA phosphodiesterase 1 (TDP1): qHTS in cells in presence of CPT; chicken DT40 Tdp1-/-;hTDP1 cells + 20 nM CPT, ATP luminescence, 48 h; AID 686979, 2013; 420,000 tested, 12% active; Potency, µM (highest dose often 46.2 µM), for inactives: top-dose activity change, negative = growth inhibition, most hits filed as inhibitors; note: potency is the fitted concentration of half-maximal effect; % is set by controls: 0 for no effect and ±100 for the full control effect; nearly all actives have a fitted effect of over 55% in size
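Chicken DT40 Tdp1-/- cells complemented with human TDP1, 400 cells/well, exposed to compounds plus 20 nM camptothecin for at least 48 h at 37 C; viability read as ATP content by CellTiter-Glo luminescence.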
TGFb SMAD3 inh: qHTS for Inhibitors of TGF-b; Potency, µM (doses to about 46.1 µM), for inactives: at the highest dose activity, negative = inhibition, actives largely listed as inhibitors; 410,000 tested, 1.2% active; HepG2 CAGA-GFP TGF-b/SMAD3 reporter, GFP fluorescence, 18 h; TGF-beta stimulated, 500 pg/mL final; note: potency is the fitted concentration of half-maximal effect; % is set by controls: 0 for no effect and ±100 for the full control effect; nearly all actives have a fitted effect of over 65% in size
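HEPG2 CAGA-GFP cells (1000/well, DMEM with 1% FBS) were pre-incubated 2 h at 37 degrees C, given compound by pin tool, then stimulated with TGF-beta at 500 pg/mL final for 18 h before per-cell GFP fluorescence imaging.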
TDP1 block: qHTS Assay for Inhibitors of Tyrosyl-DNA Phosphodiesterase (TDP1). Tyrosyl-DNA phosphodiesterase 1 (Homo sapiens), Q9NUW8. recombinant TDP1, AlphaScreen DNA substrate cleavage. Potency, µM (doses to about 130 µM), for inactives: top-dose activity change, negative = inhibition, most hits filed as inhibitors. 350,000 tested, 0.28% active; note: potency is the fitted concentration of half-maximal effect; % is set by controls: 0 for no effect and ±100 for the full control effect; nearly all actives have a fitted effect of over 40% in size
Target sequence (Q9NUW8 whole entry, looked up): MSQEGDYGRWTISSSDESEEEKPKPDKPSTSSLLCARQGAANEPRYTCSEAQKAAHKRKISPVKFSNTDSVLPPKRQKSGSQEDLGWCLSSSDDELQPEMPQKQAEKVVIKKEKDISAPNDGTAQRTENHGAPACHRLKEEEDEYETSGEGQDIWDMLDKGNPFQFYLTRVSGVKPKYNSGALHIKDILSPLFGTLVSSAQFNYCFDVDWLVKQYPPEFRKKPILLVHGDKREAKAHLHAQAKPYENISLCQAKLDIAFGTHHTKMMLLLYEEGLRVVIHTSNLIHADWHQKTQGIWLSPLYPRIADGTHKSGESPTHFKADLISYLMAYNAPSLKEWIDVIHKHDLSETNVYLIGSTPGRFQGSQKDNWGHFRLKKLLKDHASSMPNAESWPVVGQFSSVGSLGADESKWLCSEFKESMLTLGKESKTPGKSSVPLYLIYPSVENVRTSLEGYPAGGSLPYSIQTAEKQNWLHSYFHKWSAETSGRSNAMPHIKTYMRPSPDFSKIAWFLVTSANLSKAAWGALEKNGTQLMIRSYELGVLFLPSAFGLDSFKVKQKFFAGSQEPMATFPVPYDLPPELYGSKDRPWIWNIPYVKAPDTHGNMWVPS
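Tdp1 1 nM final; 15 min RT w/ cpd; substrate 15 nM, 5 min; beads 10 ug/ml, 10 min; AlphaScreen read. Neg ctrl: no enzyme.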
HepG2 viability: qHTS for Inhibitors of TGF-b: Cytotox Counterscreen; HepG2 CAGA-GFP viability, ATP luminescence, 18 h; Potency, µM (highest dose often 46.1 µM), for inactives: at the top dose activity change, negative = cytotoxicity, most hits filed as cytotoxic; 410,000 tested, 0.76% active; note: potency is the fitted concentration of half-maximal effect
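CellTiter-Glo luminescence gave cytotoxicity after 18 hours at 37 degrees C. The cells were HepG2 CAGA-GFP in 1% FBS DMEM, stimulated with 500 pg/mL TGF-beta after compound addition. %Activity was normalised to no-cell wells (complete cell-killing) and DMSO (no toxicity), and curves were fitted and classified.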
An asterisk follows results filed as active; [ ] = another dose, or the depositor's remark. Most compounds without a hit are left out; they make up all but 19% or so of the library. Unless noted, calls come from the whole dose curve; as a rule, active = well fitted curve in the direction sought with a large enough effect; inconclusive = small, poorly fitted or top-dose-only effect, or another doubt; inactive = no such curve, though single readings can be large; an effect the other way counts as inactive or inconclusive.

What do the screens show for `O=C(N/N=C/c1cccc(O)c1)c1ccc2c(c1)OCCO2`?
DT40 TDP1 no CPT: 3.7%; IL1B secr inh: -11.9; TDP1 cell CPT: 1.3%; TGFb SMAD3 inh: 25.5%; TDP1 block: 2.1%; HepG2 viability: 14.1%

How did COc1ccccc1CNC(=O)c1cc(-c2ccccc2)nn1CC1CC(c2cccc([N+](=O)[O-])c2)=NO1 (centres undefined) do in these assays?
DT40 TDP1 no CPT: 14.6µM*; IL1B secr inh: 22.7; TDP1 cell CPT: 10.3µM*; TGFb SMAD3 inh: -12.4%; HepG2 viability: -9.7%

How did Cc1c(NC(=O)c2cc3c(s2)-c2ccccc2OC3)cccc1[N+](=O)[O-] do in these assays?
DT40 TDP1 no CPT: 18.4µM*; IL1B secr inh: -73.4*; TDP1 cell CPT: inconclusive; TGFb SMAD3 inh: inconclusive; TDP1 block: 2.3%; HepG2 viability: -32.1%

What do the screens show for `COc1cccc(-c2cc(C(=O)Nc3ccccc3)c3ccccc3n2)c1`?
DT40 TDP1 no CPT: 6.51µM*; IL1B secr inh: 21.5; TDP1 cell CPT: inconclusive; TGFb SMAD3 inh: -22.5%; HepG2 viability: -19.5%

What do the screens show for `Cc1ccc(S(=O)(=O)CCC(=O)c2ccc(F)cc2)cc1`?
DT40 TDP1 no CPT: 2.59µM*; IL1B secr inh: -60.6*; TDP1 cell CPT: 4.11µM*; TGFb SMAD3 inh: inconclusive; TDP1 block: 0.9%; HepG2 viability: -97.9%

How did CCN(CC)CCNC(=O)c1nn(-c2ccc(OC)c(Cl)c2)c(=O)c2c1c1ccccc1n2C do in these assays?
DT40 TDP1 no CPT: 2.8%; TDP1 cell CPT: -3.2%; TGFb SMAD3 inh: -10.2%; TDP1 block: -2.3%; HepG2 viability: -12.5%

What do the screens show for `CN1CCN(c2nc(Nc3cccc(C(F)(F)F)c3)nc(N3CCOCC3)n2)CC1`?
DT40 TDP1 no CPT: inconclusive; IL1B secr inh: -59.1*; TDP1 cell CPT: inconclusive; TGFb SMAD3 inh: inconclusive; TDP1 block: 5.5%; HepG2 viability: -87.0%

Results for COc1ccc(-c2csc(C3=C(O)CN(Cc4ccc(Cl)cc4)C3=N)n2)cc1OC ?
DT40 TDP1 no CPT: -29.7%; IL1B secr inh: -22.3; TDP1 cell CPT: -11.6%; TGFb SMAD3 inh: 1.8%; TDP1 block: -1.0%; HepG2 viability: -17.9%

How did C=CC(=O)O do in these assays?
DT40 TDP1 no CPT: -1.4%; TDP1 cell CPT: -25.2%; TDP1 block: -6.4%

What do the screens show for `CCCC(NS(=O)(=O)c1ccc(-c2ccc(=O)[nH]n2)s1)c1cccs1` (centres undefined)?
DT40 TDP1 no CPT: inconclusive; IL1B secr inh: -16.2; TDP1 cell CPT: -2.6%; TGFb SMAD3 inh: -6.0%; TDP1 block: 0.5%; HepG2 viability: -25.9%

What do the screens show for `Cc1cc2oc(=O)cc(CN3CCN(Cc4ccccc4)CC3)c2cc1O`?
DT40 TDP1 no CPT: 7.31µM*; IL1B secr inh: 6.3; TDP1 cell CPT: 8.2µM*; TGFb SMAD3 inh: -27.2%; HepG2 viability: -35.3%

How did CC(=O)Nc1cc(-c2ccoc2)cn2c(-c3ccccc3)cnc12 do in these assays?
DT40 TDP1 no CPT: 0.92µM*; IL1B secr inh: -12.1; TDP1 cell CPT: 1.03µM*; TGFb SMAD3 inh: inconclusive; HepG2 viability: -7.1%

What do the screens show for `COc1ccc(-n2ccsc2=S)cc1`?
DT40 TDP1 no CPT: -16.3%; IL1B secr inh: 5.9; TDP1 cell CPT: 0.1%; TGFb SMAD3 inh: -1.2%; TDP1 block: -2.0%; HepG2 viability: -0.1%

Results for O=C(COC(=O)CNC(=O)C1CCCCC1)NC1CC1 ?
DT40 TDP1 no CPT: -14.7%; TDP1 cell CPT: -6.7%; TGFb SMAD3 inh: 5.0%; TDP1 block: -0.3%; HepG2 viability: 14.7%

What do the screens show for `CCCCCCCCCCCCCCCCn1cc[n+](CC(C)=O)c1`?
DT40 TDP1 no CPT: 1.3µM*; IL1B secr inh: 21.6; TDP1 cell CPT: 0.651µM*; TGFb SMAD3 inh: 20µM*; TDP1 block: 5.3%; HepG2 viability: -103.9%

Results for CN1CCC(N(C)C(=O)COc2ccccc2Cl)CC1 ?
DT40 TDP1 no CPT: -12.3%; IL1B secr inh: 25.0; TDP1 cell CPT: 1.4%; TGFb SMAD3 inh: inconclusive; TDP1 block: 1.0%; HepG2 viability: -1.7%

How did CCCCN1C(=O)C(O)(CC(=O)c2ccc(C(C)(C)C)cc2)c2ccccc21 (centres undefined) do in these assays?
DT40 TDP1 no CPT: 14.6µM*; TDP1 cell CPT: 20.6µM*; TGFb SMAD3 inh: inconclusive; HepG2 viability: -99.1%

How did Cc1ccc(Cc2c(-c3cccc(Br)c3)nc3ccc(Cl)cn23)cc1 do in these assays?
DT40 TDP1 no CPT: 18.4µM*; IL1B secr inh: 17.8; TDP1 cell CPT: inconclusive; TGFb SMAD3 inh: -12.2%; HepG2 viability: -27.8%

What do the screens show for `O=C(CN1C(=O)NC2(CCCCC2)C1=O)NCCCSc1ccccc1`?
DT40 TDP1 no CPT: -2.8%; IL1B secr inh: 14.2; TDP1 cell CPT: -0.5%; TGFb SMAD3 inh: 0.7%; TDP1 block: 0.5%; HepG2 viability: -1.7%

What do the screens show for `Cc1ccccc1NC(=O)c1oc(=O)c2ccccc2c1-c1ccccc1`?
DT40 TDP1 no CPT: inconclusive; IL1B secr inh: 28.0; TDP1 cell CPT: -1.6%; TGFb SMAD3 inh: -17.3%; TDP1 block: 1.9%; HepG2 viability: -22.9%
